Source: PubChem (several laboratories)
Gli-Sufu block = antagonists of Gli-Sufu signaling | actives 0.74% (n = 340,000) | AID 588413 | inhibition, % at 5 µM | Sufu-KO-LIGHT fibroblasts, Gli luciferase reporter luminescence;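 active = inhibition above about 55%, limit read from the data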
COUP-TFII inh = NR2F2 (human) inhibition, primary screen | inhibition, % at 8.6 µM | actives 0.7% (n = 370,000) | P24468 | HEK293T NGFI-A luciferase reporter, luminescence | AID 686940;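 active = inhibition above a per-plate cutoff, mean inhibition of test wells between control levels plus 3 SD, cut at about 38% in these data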;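 also: cells cotransfected with COUP-TFII expression vector driving the NGFI-A reporter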
Target sequence (P24468 whole entry, looked up): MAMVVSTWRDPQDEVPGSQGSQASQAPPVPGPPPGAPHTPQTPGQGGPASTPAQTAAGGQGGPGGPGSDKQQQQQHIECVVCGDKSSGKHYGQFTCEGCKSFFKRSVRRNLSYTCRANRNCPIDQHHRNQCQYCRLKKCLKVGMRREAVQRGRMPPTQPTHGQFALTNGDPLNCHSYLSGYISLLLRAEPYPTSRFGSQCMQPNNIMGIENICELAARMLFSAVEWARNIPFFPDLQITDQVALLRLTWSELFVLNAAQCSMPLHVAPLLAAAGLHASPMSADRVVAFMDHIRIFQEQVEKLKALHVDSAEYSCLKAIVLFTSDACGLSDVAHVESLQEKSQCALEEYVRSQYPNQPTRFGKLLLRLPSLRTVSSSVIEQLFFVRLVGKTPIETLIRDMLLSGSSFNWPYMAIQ
aDG glyco up = increases alpha dystroglycan glycosylation. Pro5-aDG cells, alpha-DG glycosylation AlphaScreen (IIH6); 0% Pro5, 100% B10-LARGE cell signal. activation, % at 10 µM. actives 0.22% (n = 360,000). AID 624168;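 active = activation of at least 8% versus controls, or a plate z-score of at least 8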;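 also: Pro5 are CHO cells carrying HIG-tagged alpha-DG that lacks glycosylation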
Env fusion inh = blocks HIV Env-driven cell-cell fusion | actives 1.1% (n = 360,000) | inhibition, % at 12.3 µM | AID 651610 | HeLa-JRFL Env/CEM21 cell fusion, luciferase;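 active = mean replicate inhibition score of at least 50 and every replicate individually at or above 50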
GalR3 antagonist = blocks the human galanin receptor 3. O60755. inhibition, % at 3 µM. HEK293 GalR3-CNG cAMP membrane potential fluorescence; galR3 body fused to GalR1 C-terminus. AID 651719. actives 0.44% (n = 360,000);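 active = inhibition above the screen-wide average plus 3 SD, cut at about 13% in these data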;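 also: forskolin and galanin both at EC90 stimulate the cells; cAMP rise reported by CNG channel membrane potential dye signal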
Target sequence (O60755 1-299 limits assumed): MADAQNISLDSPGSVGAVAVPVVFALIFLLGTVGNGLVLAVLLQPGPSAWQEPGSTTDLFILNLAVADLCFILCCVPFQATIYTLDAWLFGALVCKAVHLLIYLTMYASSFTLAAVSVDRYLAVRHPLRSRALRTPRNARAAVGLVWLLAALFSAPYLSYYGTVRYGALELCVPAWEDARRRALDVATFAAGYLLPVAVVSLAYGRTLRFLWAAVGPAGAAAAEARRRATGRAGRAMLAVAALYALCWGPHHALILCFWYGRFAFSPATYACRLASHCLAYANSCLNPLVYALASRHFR
VP16 Luc counter = inhibits VP16 reporter, flagging COUP-TFII antagonist hits; shares compounds with COUP-TFII inh; HEK293 Gal4-VP16 luciferase reporter, luminescence; inhibition, % at 8.5 µM; actives 25% (n = 2,500); AID 687007; in the data active = inhibition above about 13%
NR2F2 inh conf = COUP-TFII (NR2F2) inhibition, confirmation assay; actives 45% (n = 2,500); AID 687008; inhibition, % at 8.5 µM; HEK293 NGFI-A luciferase reporter, luminescence; shares compounds with COUP-TFII inh;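 active = mean inhibition over three repeats above a set limit taken from the earlier primary screen, cut at about 38% in these data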
Of the large screens only hits and unclear results are named; the others gave an inactive call (follow-up assays come after a bar, where shown). This is a sample that favours compounds with a hit; in the whole collection about 2.1% have one here.

CCn1nc(C)cc1C(=O)NC1CCCc2c1cnn2-c1ccc(C)c(C)c1 (configuration not stated)	COUP-TFII inh 54.3 | VP16 Luc counter inactive | NR2F2 inh conf 39.6
Cc1ccccc1NC(=O)Cn1nc(C(=O)O)c2ccccc2c1=O	none
COc1ccc2cc3c(N)nn(C(=O)c4ccccc4[N+](=O)[O-])c3nc2c1	COUP-TFII inh 42.6 | VP16 Luc counter 14.8 | NR2F2 inh conf inactive
CC(Sc1nnc2c(n1)[nH]c1ccccc12)C(=O)N(C)C1CCCCC1 (configuration not stated)	COUP-TFII inh 43.6 | VP16 Luc counter inactive | NR2F2 inh conf inactive
C[C@H](CO)N1C[C@H](C)[C@@H](CN(C)Cc2ccc3c(c2)OCO3)OCCCC[C@H](C)Oc2ccc(NC(=O)Nc3cccc4ccccc34)cc2C1=O	none (no result: Gli-Sufu block, COUP-TFII inh, aDG glyco up, GalR3 antagonist)
CC(C)Oc1cccc(C(=O)C2CCCN(Cc3cnn(C(C)C)c3)C2)c1 (configuration not stated)	none
CN1CCN(c2ccc(NC(=O)N3CCc4ccccc43)cc2)CC1	COUP-TFII inh 61.6 | VP16 Luc counter inactive | NR2F2 inh conf 62.6
COc1ccc(CNC(=O)c2cccc3c(-c4cnn(C)c4)coc23)cc1OC	COUP-TFII inh 62 (no result: Gli-Sufu block) | VP16 Luc counter inactive | NR2F2 inh conf 40
Cc1cc(=O)oc2cc(OCC(=O)OCC(=O)Nc3ccccc3Br)ccc12	COUP-TFII inh 54.7 | VP16 Luc counter inactive | NR2F2 inh conf inactive
COc1ccc(NC(=O)Nc2cccc3ccccc23)cc1OC	none (no result: Env fusion inh)
CC(C)c1ccc(C(=O)Nc2ccc(CN3CCOCC3)cc2)cc1	COUP-TFII inh 38.3 | VP16 Luc counter inactive | NR2F2 inh conf inactive
C[C@@H]1CN([C@H](C)CO)C(=O)c2cc(C#CC(C)(C)O)cnc2O[C@@H]1CN(C)C(=O)c1ccccc1F	none (no result: Gli-Sufu block, COUP-TFII inh, aDG glyco up, GalR3 antagonist)
O=C(NCc1cccnc1)/C(=C\c1ccc(-c2cccc(Cl)c2)o1)S(=O)(=O)c1ccccc1	COUP-TFII inh 42.5 (no result: Env fusion inh) | VP16 Luc counter 20.6 | NR2F2 inh conf inactive
Cc1cc(C)n(-c2nc(NCCN(C)C)c3c4c(sc3n2)CCCC4)n1	none
COc1ccc(-c2coc3c(C(=O)NCc4ccc(F)c(F)c4)cccc23)c(C)c1	COUP-TFII inh 47 (no result: Gli-Sufu block) | VP16 Luc counter inactive | NR2F2 inh conf inactive
CC(C)C#Cc1cnc2c(c1)C(=O)N([C@@H](C)CO)C[C@@H](C)[C@H](CN(C)C(=O)c1cnccn1)O2	none (no result: Gli-Sufu block, COUP-TFII inh, aDG glyco up, GalR3 antagonist)
N=c1c(C(=O)NC2CCCC2)cc2c(=O)n3ccccc3nc2n1CC1CCCO1 (configuration not stated)	none
O=NN(CCc1ccncc1)c1ccc(OCc2ccccc2)cc1	COUP-TFII inh 51 | VP16 Luc counter inactive | NR2F2 inh conf 45
COCCN(C(=O)CCC(=O)Nc1nccs1)C(C(=O)NC(C)(C)C)c1ccc(F)cc1 (configuration not stated)	none
C[C@H](CO)N1C[C@H](C)[C@H](CN(C)C(=O)NC2CCCCC2)Oc2c(NC(=O)c3cnccn3)cccc2C1=O	none (no result: Gli-Sufu block, COUP-TFII inh, aDG glyco up, GalR3 antagonist)
COc1ccccc1N1CCN(C(=O)CCC(=O)N2CCN(c3ccc(F)cc3)CC2)CC1	COUP-TFII inh 40 | VP16 Luc counter inactive | NR2F2 inh conf inactive
Cc1onc(-c2ccccc2)c1C(=O)N1CCN(c2ccccc2)CC1	none (no result: Env fusion inh)
CN(Cc1ccccn1)Cc1nc(Cc2ccccc2Cl)no1	none
Cc1cc(N2CCN(C(=O)Oc3ccc(-c4ccccc4)cn3)CC2)c2ccccc2n1	COUP-TFII inh 87 (no result: Gli-Sufu block, aDG glyco up, Env fusion inh, GalR3 antagonist) | VP16 Luc counter inactive | NR2F2 inh conf 38
CNC(=S)N/N=C/c1c(C(=O)OC)cnn1-c1ccc(F)cc1F	none
CCCC(=O)NC1CCCc2c1cnn2-c1ccc(C)c(C)c1 (configuration not stated)	none
COc1ccc(NC(=O)Nc2ccc3c(c2)C(=O)N([C@@H](C)CO)C[C@@H](C)[C@@H](CN(C)C(=O)NC(C)C)OCCCC[C@H](C)O3)cc1	none (no result: Gli-Sufu block, COUP-TFII inh, aDG glyco up, GalR3 antagonist)
C[C@H](O)C#Cc1cnc2c(c1)C(=O)N([C@@H](C)CO)C[C@H](C)[C@@H](CN(C)Cc1ccccn1)O2	none (no result: Gli-Sufu block, COUP-TFII inh, aDG glyco up, GalR3 antagonist)
CCC(=O)N(C)C[C@H]1Oc2cc(-c3ccc(C#N)cc3)ccc2S(=O)(=O)N([C@H](C)CO)C[C@H]1C	none (no result: Gli-Sufu block, COUP-TFII inh, aDG glyco up, GalR3 antagonist)
O=C(Nc1ccc(CN2CCOCC2)cc1)c1ccc(-c2cccc(Cl)c2)o1	COUP-TFII inh 61.5, Env fusion inh 77.4 | VP16 Luc counter inactive | NR2F2 inh conf inactive
COc1ccccc1CCNC(=O)C(=O)NCCC1CCCCN1S(=O)(=O)c1ccccc1 (configuration not stated)	none
COCCN(C(=O)CCC(=O)Nc1nccs1)C(C(=O)NC(C)(C)C)c1ccc(C)cc1 (configuration not stated)	COUP-TFII inh 60 | VP16 Luc counter inactive | NR2F2 inh conf inactive
COc1cc(C(=O)N(C)CCOc2ccccc2)ccc1OCC(=O)Nc1cccc(C(F)(F)F)c1	COUP-TFII inh 57 | VP16 Luc counter inactive | NR2F2 inh conf inactive
O=C(CCl)Nc1cc(S(=O)(=O)N2CCCCCC2)ccc1Cl	none
O=C(CSc1ncccc1C(=O)O)Nc1ccc2c(c1)OCCO2	COUP-TFII inh 55.4 | VP16 Luc counter inactive | NR2F2 inh conf inactive
CN(C(=O)CN1CCN(c2cc(-c3ccc(-c4ccccc4)cc3)ncn2)CC1)c1ccccc1	COUP-TFII inh 53.8 (no result: Gli-Sufu block) | VP16 Luc counter inactive | NR2F2 inh conf inactive
COc1ccc(C(=O)Nc2ccc(C)cn2)c(OC)c1	COUP-TFII inh 55 | VP16 Luc counter 14 | NR2F2 inh conf inactive
Cc1oc(/N=C/c2ccc(Cl)cc2Cl)c(C#N)c1C	none
CCc1ccc(CCNC(=O)OCCCN2CCC3(CCC(c4ccccc4)CC3)C2=O)cc1 (configuration not stated)	COUP-TFII inh 41.0 (no result: Gli-Sufu block, aDG glyco up, Env fusion inh, GalR3 antagonist) | VP16 Luc counter inactive | NR2F2 inh conf inactive
NC(=O)[C@H]1CC2(CC(c3cccc(NC(=O)COc4ccc(Cl)cc4)c3)=NO2)CN1C(=O)Cc1ccc([N+](=O)[O-])cc1 (some centres not stated)	COUP-TFII inh 73.8 | VP16 Luc counter inactive | NR2F2 inh conf 66.0
CCOP(=O)(c1ccc(N(C)C)cc1)C(O)c1c(Cl)cccc1Cl (configuration not stated)	none
COc1ccc(NC(=O)COc2ccc(C)c(C)c2)cc1S(=O)(=O)N1CCCCC1	none
CC(C)NC(=O)N(C)C[C@H]1Oc2ccc(NC(=O)C3CC3)cc2CC(=O)N([C@H](C)CO)C[C@@H]1C	none (no result: Gli-Sufu block, COUP-TFII inh, aDG glyco up, GalR3 antagonist)
